Test results taken from PubChem BioAssay (NCI).
The panel holds about 79,000 compounds, 15% with a hit somewhere; the sample as a whole holds those more often. Rule as the data show it: active = growth inhibition above about 70%; inactive = the rest.

Assays:
[1] = NCI Yeast Anticancer Drug Screen. Data for the rad50 strain (AID 155);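 also: 0% = growth of vehicle-only cultures of the same strain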; details: S. cerevisiae rad50 strain growth inhibition; at 50.0 µM; active compounds read high
Outline: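 Readout: growth inhibition relative to vehicle-treated cultures. Compound exposure was carried out in a genetically defined yeast strain deficient in DNA damage repair.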

[2] = NCI Yeast Anticancer Drug Screen. Data for the mec2-1 strain (AID 157); details: S. cerevisiae mec2-1 strain, at 50.0 µM, active compounds read high
Outline: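 Growth inhibition is read against vehicle-treated controls after compound exposure of the mec2-1 yeast strain, which is defective in DNA damage repair or cell cycle control.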

[3] = NCI Yeast Anticancer Drug Screen. Data for the sgs1 mgt1 strain (AID 161);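 also: 0% = growth of cultures given vehicle only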; details: S. cerevisiae sgs1 mgt1 strain, at 50.0 µM, active compounds read high
Outline: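 Compounds are added to genetically altered yeast, and growth is compared with cultures given vehicle alone to give percent inhibition.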

[4] = NCI Yeast Anticancer Drug Screen. Data for the cln2 rad14 strain (AID 165);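 also: 0% = growth equal to vehicle treated cultures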; details: S. cerevisiae cln2 rad14 strain, at 50.0 µM, active compounds read high
Outline: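 Growth inhibition, relative to vehicle-treated controls, is the read-out. The test organism is a yeast strain with defined genetic alterations, cln2 rad14.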

[5] = NCI Yeast Anticancer Drug Screen. Data for the bub3 strain (AID 167); details: S. cerevisiae bub3 mutant strain, at 50.0 µM, active compounds read high
Outline: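 Readout: yeast growth inhibition, expressed relative to vehicle-only wells. The test organism is a mutant strain from a panel with lesions in DNA repair or checkpoint genes.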

[6] = NCI Yeast Anticancer Drug Screen. Data for the mlh1 rad18 strain (AID 175); details: S. cerevisiae mlh1 rad18 strain growth inhibition; at 50.0 µM; active compounds read high
Outline: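 Cells of a genetically altered yeast strain, deficient in DNA damage repair, were treated with compound. Their growth was then compared with that of vehicle-treated cultures to give inhibition.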

Measured: growth inhibition

CC[N+](CC)(CC)CC#CC[N+](CC)(CC)CC
inactive: [1] 5.65% | [2] 5% | [3] 14.3% | [4] 1.45% | [5] 12.8% | [6] 6.1%

CN(C)P(=O)(N(C)C)N(C)C (tested in a mixture with another compound)
inactive: [1] 8.45% | [2] -7% | [3] 3.65% | [4] -21.1% | [5] -31.6% | [6] -14.3%

O=C(NCCc1ccccn1)c1ccc2cc(C(=O)N3CC(CCl)c4ccc([N+](=O)[O-])cc43)[nH]c2c1 (stereo unspecified)
inactive: [1] 8.65% | [2] -2% | [3] 3.95% | [4] 12.4% | [5] 2.95% | [6] -76.3%

O=C(CN1C(=O)C2CCCCC2C1=O)N1CC1 (stereo unspecified)
inactive: [1] -7.8% | [2] 0.1% | [3] -11.7% | [4] 5.85% | [5] -6.6% | [6] -9.3%

Cc1ccccc1C(=O)[O][Pb]([CH3])([CH3])[CH3]
inactive: [1] 21.4% | [2] -48% | [3] -6.5% | [4] -27.9% | [5] 0% | [6] 7%

COc1ccc(CC(N)c2nn[nH]n2)cc1 (stereo unspecified)
inactive: [1] 4.1% | [2] -1% | [3] -1.1% | [4] -23.1% | [5] 8.15% | [6] -1.75%

O=C(O)C(F)(F)C(F)(Cl)C(F)(F)C(F)(Cl)C(F)(F)Cl (stereo unspecified) (tested in a mixture with another compound)
inactive: [1] -7.65% | [2] -12.8% | [3] -12.7% | [4] -28.2% | [5] 1.1% | [6] -6.2%

CC(=O)CC(C)C(=O)O (stereo unspecified) (tested in a mixture with another compound)
inactive: [1] -5.9% | [2] -11% | [3] -16.6% | [4] -6.55% | [5] -5.6% | [6] -20.6%

N.N.N.N.N.N#Cc1nn[n-]n1.[Cl-].[Co+3]
inactive: [1] 4.95% | [2] 9.25% | [3] 16.8% | [4] 24.4% | [5] 12.3% | [6] 12.9%

COc1ccc2[se]c(C)nc2c1
inactive: [1] -26.2% | [2] -35.1% | [3] 5.3% | [4] -2.6% | [5] -17.3% | [6] -18.6%

O=NN(CCCl)C(=O)O
inactive: [1] 5.55% | [2] -9.05% | [3] -5.25% | [4] -42.8% | [5] 10.9% | [6] 11.9%

C1CCC2[N-]CCCC2C1.C1CCC2[N-]CCCC2C1.[Cl][Pt+2][Cl] (stereo unspecified)
inactive: [1] 42.2% | [2] 36% | [3] 55.2% | [4] 22.9% | [5] 59.4% | [6] 64.6%

CCCCCCCCCCOC(=O)c1ccccc1C(=O)OCCCCCCCCCC
inactive: [1] -22% | [2] -23.9% | [3] -13.8% | [4] 17.3% | [5] -11.2% | [6] -24.6%

CCC(=O)c1ccc(OC)c(OC)c1
inactive: [1] 7% | [2] -1.3% | [3] -0.15% | [4] -2.85% | [5] 15.7% | [6] 1.75%

CC1=CC(=O)C2=C(C)C[C@H](O)[C@@H]3[C@H](OC(=O)[C@H]3C)[C@@H]12
inactive: [1] -2.45% | [2] 2.95% | [3] 6.4% | [4] 17.2% | [5] 6.25% | [6] 8.85%

CC(C)N([PH2+]N(C(C)C)C(C)C)C(C)C.[C-]#[O+].[C-]#[O+].[C-]#[O+].[C-]#[O+].[C-]#[O+].[Mo]
inactive: [1] 9.4% | [2] 15.9% | [3] -2.2% | [4] 17.1% | [5] 6.35% | [6] -1.35%

CCN1CCOC(CC)(c2cc(Cl)cc(Cl)c2Cl)C1 (stereo unspecified)
inactive: [1] 6.35% | [2] 20.4% | [3] 8.4% | [4] 13.2% | [5] 4.3% | [6] 20.4%

O=[As](O)(O)c1ccc(N=Nc2ccc([As](=O)(O)O)cc2)cc1
inactive: [1] -0.35% | [2] 11.1% | [3] -15.9% | [4] 6.8% | [5] -22.5% | [6] -16.6%

N#CS.N=C=S.N=C=S.[Co+3].[NH-]CC[NH-].[NH-]CC[NH-]
inactive: [1] 10.5% | [2] 10.2% | [3] 36.4% | [4] 3.5% | [5] 27.9% | [6] 10.7%

CNC(=O)N1CN(c2ccccc2)C2(CCN(Cc3ccccc3)CC2)C1=O
inactive: [1] -29.4% | [2] -15.8% | [3] -15.9% | [4] -2.8% | [5] -10.4% | [6] -4.1%

O=[As](O)(O)c1cccc(O)c1
inactive: [1] -6.8% | [2] -7.25% | [3] -8.65% | [4] 3.7% | [5] 9.25% | [6] -16.1%
